Assay outcomes (PubChem BioAssay)
p53 reactivation: qHTS assay for re-activators of p53 using a Luc reporter; H1299 p53-A138V BP100-luciferase reporter, luminescence, 24 h; Potency, µM (titrated, usually from 92.2 µM), inactives show top-dose activity change, positive = activation, hits mostly activators; 320,000 compounds, 0.063% hits; AID 504706, 2011; further: potency means the concentration at half of the fitted maximal effect; % of control where 0% means no effect; nearly all actives have a fitted effect of over 45% in size
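H1299 (p53-null), stable ts p53-A138V + BP100-Luc; 1000 cells/well, Opti-MEM/10% FBS; cpd 4 pt, 1:5; 24 h, 37 deg C, 5% CO2; detection reagent 10 min RT; luminescence.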
MmCpn inh: Inhibitors of TCP-1 ring complex (TRiC) of Methanococcus maripaludis (MmCpn): qHTS | Chaperonin Mm-Cpn (Methanococcus maripaludis) | purified Mm-Cpn ATPase, ADP Transcreener TR-FRET | Potency, µM (top dose mostly 76.9 µM), for inactives: at the highest dose activity, negative = inhibition, usual class: inhibitors | 330,000 compounds, 0.031% hits | AID 504842, 2011; further: potency means the concentration at half of the fitted maximal effect; on the % scale 0 is the no-effect control and ±100 the full control effect; nearly all actives have a fitted effect of over 80% in size
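Purified archaeal Mm-CPN (25nM final) preincubated 10 min at 37degC with compound, then 10uM ATP for 30 min at 37degC; ADP measured by HTRF Transcreener TR-FRET; buffer 30 mM TRIS pH 7.4, 100mM KCl, 5mM MgCl2, 1mM DTT.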
S-ASM inh: Inhibitors of Secretory Acid Sphingomyelinase (S-ASM): qHTS; Sphingomyelin phosphodiesterase (Homo sapiens), P17405; placental ASM, HMU-PC fluorogenic substrate, 60 min; Potency, µM (top dose mostly 57.5 µM), for inactives: top-dose activity change, negative = inhibition, most hits filed as inhibitors; 340,000 compounds, 0.006% hits; AID 504937, 2011; further: potency means the concentration at half of the fitted maximal effect
Target sequence (P17405 47-631 limits assumed): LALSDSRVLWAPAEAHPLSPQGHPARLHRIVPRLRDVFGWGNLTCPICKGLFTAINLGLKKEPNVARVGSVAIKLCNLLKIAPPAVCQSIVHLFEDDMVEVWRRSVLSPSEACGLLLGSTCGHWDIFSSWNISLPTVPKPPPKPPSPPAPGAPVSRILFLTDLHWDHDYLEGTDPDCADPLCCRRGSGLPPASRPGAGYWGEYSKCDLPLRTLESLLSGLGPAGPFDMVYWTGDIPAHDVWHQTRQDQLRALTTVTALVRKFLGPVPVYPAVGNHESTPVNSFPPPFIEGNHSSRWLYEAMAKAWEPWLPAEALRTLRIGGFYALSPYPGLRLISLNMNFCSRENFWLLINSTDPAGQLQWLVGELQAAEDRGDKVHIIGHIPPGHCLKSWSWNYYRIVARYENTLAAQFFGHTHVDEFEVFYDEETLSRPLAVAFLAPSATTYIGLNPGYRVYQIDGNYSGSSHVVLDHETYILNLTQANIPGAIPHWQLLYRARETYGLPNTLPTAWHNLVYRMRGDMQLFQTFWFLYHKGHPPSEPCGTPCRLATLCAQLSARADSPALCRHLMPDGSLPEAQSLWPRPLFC
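Fluorogenic HMU-PC substrate (9 uM final) is turned over by placental ASM in 60 min at 37 C after a 10 min compound preincubation. Reaction ended by alkaline stop (pH 10), with fluorescence read at 386/447 nm.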
CCT modulator: High-Throughput Screening for Modulators of Cytosolic Chaperonin Activity. purified chaperonin ATPase assay, HTRF ADP detection, 30 min. activity change, % (test concentration not listed), hits read low. 360,000 compounds, 0.3% hits. AID 651819, 2012; in the data active means activity change below about -30%; further: on the % scale 0 is the no-effect control and ±100 the full control effect
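TRiC (40 or 20 nM final, by batch activity) in 30 mM Tris pH 7.4, 100 mM KCl, 5 mM MgCl2, 1 mM DTT was treated with compound at 76 uM single dose, then 10 uM ATP, 30 min at 37 °C. ADP was read by HTRF Transcreener.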
PINK1 expr mod: A Quantitative High throughput Screen to Identify Chemical Modulators of PINK1 Expression; PINK1 immunofluorescence, high-content cytometry, 24 h; Potency, µM (top dose mostly 76.6 µM), without a hit: at the highest dose activation (PINK1 increase), usual class: activators; 410,000 compounds, 0.2% hits; AID 624263, 2012; active means well fitted activation curve with a large enough effect; inconclusive means small, poorly fitted or top-dose-only effect; cell line not stated here; further: potency means the concentration at half of the fitted maximal effect; % of control where 0% means no effect; nearly all actives have a fitted effect of over 65% in size
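Compound titrations (5 concentrations, 24 h) on a stable cell line; DMSO and CCCP controls. Endpoint: fixed-cell PINK1 immunofluorescence with mitochondrial, cell and nuclear markers, scanned by microplate cytometer.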
12-LOX inh: Primary qHTS assay for inhibitors of human arachidonate 12S-lipoxygenase (ALOX12): Round 2; purified 12hLO, xylenol orange hydroperoxide absorbance; Potency, µM (highest dose often 108 µM), inactives show at the top dose activity change, negative = inhibition, usual class: inhibitors; 580,000 compounds, 1.1% hits; Polyunsaturated fatty acid lipoxygenase ALOX12 (Homo sapiens), P18054; AID 1671190, 2021; further: potency means the concentration at half of the fitted maximal effect; on the % scale 0 is the no-effect control and ±100 the full control effect
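Hydroperoxide product was detected by ferrous iron/xylenol orange as the 573 to 405 nm absorbance ratio. Arachidonic acid at 40 uM (final) was turned over for 30 min at room temperature by 150 nM human 12hLO, pH 7.0 Hepes buffer, after 15 min compound preincubation.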
* = called active by the depositor; i = inactive; ? = inconclusive; · = no result shown; ! = not confirmed by another sample; [ ] = another dose, or the depositor's remark. This is a sample that favours compounds with a hit; in the whole collection about 1.4% have one here. Unless noted, the call rests on the fitted dose curve; in most records, active means well fitted curve in the direction sought with a large enough effect; inconclusive means small, poorly fitted or top-dose-only effect, or another doubt; inactive means no such curve, though single readings can be large; an effect the other way counts as inactive or inconclusive.

SMILES	p53 reactivation	MmCpn inh	S-ASM inh	CCT modulator	PINK1 expr mod	12-LOX inh
Cc1c(P(=O)(c2ccccc2)c2ccccc2)c2ccccc2n1C	·	·	·	·	0%	20µM*
Cc1ccc(NC(=O)Cn2c(O)c(N=NS(=O)(=O)c3ccc(C)cc3)c3ccccc32)cc1	4%	0%	?	-3	1%	14µM*
Nc1ccc2nn(-c3ccccc3)nc2c1	15%	-5%	i	1	1%	?
Cc1ccc(CNC(=O)c2ccc(CSCc3ccc(C)cc3)o2)cc1	·	·	·	·	0%	11µM*!
N#CCCn1cc(C(=O)N2CCCCC2)c(-c2ccc(Cl)cc2)n1	·	·	·	·	·	-5%
O=C(CC1=CCCCC1)N1C[C@@H](CO)[C@H](c2nc(C3CC3)no2)C1	·	·	·	·	·	55%
COc1cccc(C(=O)N2CCC(c3nn(-c4ccc(Cl)cc4)c(=O)[nH]3)CC2)c1	·	·	·	·	·	35µM*
CC(=O)C1=C(O)C(=O)N(c2cc(C(C)(C)C)on2)C1c1ccc(Br)cc1 (centres undefined)	-4%	-2%	17%	3	-1%[38.3 µM]	45µM*
Cc1ccc(Cc2c(-c3ccco3)nc3c(C)cc(Br)cn23)cc1	·	·	·	0	4%	14µM*
S=c1[nH]c(-c2ccccc2)cs1	-3%	-2%	-2%	2	0%	2µM*
O=C(CSc1ccc(-c2ccco2)nn1)c1ccc(F)cc1	-1%	-1%	-3%	0	0%	28µM*
Cc1nn(C)c(C)c1CN(C)C(=O)CCCC(=O)O	4%	-2%	4%	-1	0%	18µM*
Cc1ccc(-c2ccc(OC(=O)c3ccccc3)c(C)c2)cc1	·	·	·	·	·	-4%
O=C(O)c1ccc(NCc2cccnc2)c([N+](=O)[O-])c1	-6%	-3%	3%	-53*	-1%	?
Cc1ccccc1-c1csc(C(O)(c2ccccc2)C(F)(F)F)n1 (centres undefined)	·	·	·	0	1%	45µM*
Cc1cccc(C2C3=C(Nc4[nH]n(-c5ccccc5)c(=O)c42)c2ccccc2C3=O)c1 (centres undefined)	0%	-7%	0%	1	-1%	35µM*
CC(C)(C)C(=O)Nc1cccc(C(=O)NOCc2ccccc2)c1	·	·	·	·	·	-5%
CC(=O)[C@@H]1[C@@H]2C(=O)N(Cc3ccccc3)C(=O)[C@@H]2C2c3ccccc3C=CN21 (some centres undefined)	10%	-4%	3%	-2	11µM*	-7%
C#CCN1CCCCC1C(=O)NCCc1ccccc1 (centres undefined)	·	·	·	·	·	-10%
Cc1ccc(Cc2c(-c3ccco3)nc3ccc(C)cn23)cc1	·	·	·	0	2%	?
O=C(NC(=S)Nc1ccccc1N1CCCCC1)c1cccs1	?	2%	-1%	2	20%	50µM*
COCCn1nnnc1C(c1ccc(OC)cc1OC)N1CCN(c2ccccc2)CC1 (centres undefined)	-1%	1%	4%	-2	0%	0%
C=CCn1c(SCC(=O)c2ccc(O)c(O)c2)nnc1-c1cccc(Cl)c1	-10%	-1%	-6%	-2	4%	?
COc1ccccc1OCC(=O)N/N=C1\CCCCc2ccccc21	-1%	0%	-1%	-2	-1%	-2%
COCCNC(=S)Nc1ccc(N2CCOCC2)c(S(=O)(=O)Nc2ccc(Cl)cc2)c1	·	·	·	-1	0%	5µM*
Cc1ccc(-n2nnnc2Sc2nnnn2-c2ccccc2)c(C)c1	·	·	·	·	·	12%
